Compound activity deposited in PubChem BioAssay by several laboratories.
CYP2C9 act = increases human cytochrome P450 2C9 activity. recombinant CYP2C9, luciferin-H conversion, luminescence; stronger effect = higher value; factor 1 = untreated enzyme, 0 = blocked. P11712. activation factor at 5 µM. 96,000 compounds, 1.4% hits;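 active = activation factor of 2 or more for CYP2C9 at a 5 µM dose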
CYP2C19 act = cytochrome P450 2C19 (human) activation; activation factor at 5 µM; 96,000 tested, under 10 active; AID 1025; recombinant CYP2C19, luciferin-H EGE luminescence; stronger effect = higher value; 0 = fully inhibited enzyme, 1 = untreated enzyme;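 active = activation factor of at least 2 at 5 µM in the primary screen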
Target sequence (P33261 whole entry, looked up): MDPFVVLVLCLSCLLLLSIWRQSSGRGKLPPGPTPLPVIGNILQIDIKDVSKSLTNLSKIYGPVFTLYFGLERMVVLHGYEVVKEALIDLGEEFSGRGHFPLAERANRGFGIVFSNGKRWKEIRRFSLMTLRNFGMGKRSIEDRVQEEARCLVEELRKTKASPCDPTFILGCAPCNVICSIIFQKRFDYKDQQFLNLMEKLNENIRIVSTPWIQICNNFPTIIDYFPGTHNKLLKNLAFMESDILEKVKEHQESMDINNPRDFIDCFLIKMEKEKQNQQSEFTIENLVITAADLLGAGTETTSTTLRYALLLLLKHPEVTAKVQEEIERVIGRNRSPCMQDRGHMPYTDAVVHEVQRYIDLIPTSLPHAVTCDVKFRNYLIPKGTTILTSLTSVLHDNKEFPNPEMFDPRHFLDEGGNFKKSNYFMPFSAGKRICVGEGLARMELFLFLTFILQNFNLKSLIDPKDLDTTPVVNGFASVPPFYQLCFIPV
E-sel TNF inh = TNF alpha driven E-selectin expression inhibition | HUVEC TNFa-induced E-selectin immunofluorescence, high content | inhibition, % at 2 µM | 120,000 compounds, 0.71% hits;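 active = inhibition above the batch mean plus 3 SD, and confirmed as a hit on visual image review, cut at about 43% in these data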
CYP2C9 inhib = inhibitors of human CYP2C9. P11712. CYP2C9 Supersomes, luciferin-H conversion, luminescence. inhibition, % at 5 µM. 96,000 compounds, 20% hits. AID 777;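 active = blocking of liver enzyme CYP2C9 beyond about 50% at 5 µM, limit read from the data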
cytoskel mod = modifiers of cytoskeleton assembly. HUVEC TNFa F-actin phalloidin imaging, high content. inhibition, % at 2 µM. 91,000 compounds, 0.18% hits;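 active = inhibition above the batch mean plus 3 SD and confirmed as a hit by visual image inspection, cut at about 30% in these data, passing the limit was not always enough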
CYP2C19 inhib = human CYP2C19 inhibition. P33261. CYP2C19 Supersomes, luciferin-H EGE luminescence, 30 min. inhibition, % at 5 µM. 96,000 compounds, 21% hits. AID 778;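 active = CYP2C19 inhibition above a set limit at 5 µM in the primary screen, cut at about 50% in these data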
Numbers stand for hits; . = inactive; / = no result shown. The list is not random: actives were taken first. Their share in the collection is about 22%.

SMILES	CYP2C9 act	CYP2C19 act	E-sel TNF inh	CYP2C9 inhib	cytoskel mod	CYP2C19 inhib
CCOC(=O)C1CCN(C(=O)/C=C/c2ccc(OC)cc2)CC1	.	.	.	.	.	87
CC1=C(C(=O)OC2CCCCCCC2)C(c2cc3c(cc2Br)OCO3)CC(=O)N1 (stereo not drawn)	.	.	.	85	.	75
O=C1CC(c2ccccc2)n2nc(NC(=O)c3cccs3)nc2N1 (stereo not drawn)	.	.	/	.	.	.
C=C(C)c1cccc(C(C)(C)NC(=O)Nn2cnnc2)c1	.	.	/	50.5	.	73.4
Cc1cc(C(=O)c2cnc(/N=C/N(C)C)s2)cc(C)c1O	2	.	.	.	.	.
O=c1cc(-c2ccc(Cl)cc2)[nH][nH]1	.	.	.	.	.	.
CCC(=O)NCCn1ccc2ccccc21	.	.	/	.	.	.
Cc1nc(NC(C)c2ccccc2)c2c3c(sc2n1)CCC3 (stereo not drawn)	.	.	.	55.9	.	83.8
COc1cccc(C(=O)CSc2nnc(-c3cc(OC)cc(OC)c3)o2)c1	.	.	.	.	.	.
CCOc1c2ccc(C(=O)N[C@H](C)C3CCCCC3)cc2nn1CC	.	.	.	.	.	.
CCCn1nnnc1NC(=O)c1ccc2ccccc2c1	/	/	.	/	/	/
Cc1nc(CSc2nnc(N)s2)cs1	/	/	.	/	/	/
CCOc1ccc(-c2nc(N)ncc2-c2ccc(OC)cc2)c(O)c1	/	/	.	/	/	/
Cc1cccc(C)c1OCCCCc1c(C)n[nH]c1C	.	.	.	70.1	.	59.9
CCOC(=O)C1CCCN(C(=O)c2ccc(CNc3c(N4CCC(C)CC4)c(=O)c3=O)cc2)C1 (stereo not drawn)	.	.	.	55	/	.
COc1ccc(N(CC(=O)Nc2cc(C)on2)S(=O)(=O)c2cc(C)ccc2C)cc1	.	.	/	95	/	98
CCSc1nnc2n1C(C)(C)Cc1ccccc1-2	.	.	.	.	.	.
CCCOc1ccc(N2C(=O)CC(NCc3ccncc3)C2=O)cc1 (stereo not drawn)	.	.	.	66.7	.	68.4
CCOc1ccc(N2C(=O)c3cccnc3C2Nc2ccc(C)c(C)c2)cc1 (stereo not drawn)	.	.	.	.	.	.
COc1ccc(C(=O)CSc2nc3cccnc3n2C)cc1	/	/	.	/	.	/
CCOc1ccc(Oc2cc(NC(=O)c3ccco3)cc([N+](=O)[O-])c2)cc1	.	.	.	53	.	.
COc1ccc2nc(-c3ccccc3)[nH]c2c1	.	.	.	.	.	73.6
O=C(COC(=O)Cc1ccsc1)NCC1CCCCC1	.	.	.	.	.	57
O=C(Oc1ccc2cc(Br)ccc2c1)N1CCCCCC1	/	/	.	/	/	/
O=C(NCCCn1ccnc1)c1cc(S(=O)(=O)N2CCOCC2)c(Cl)cc1Cl	.	.	.	96	/	72
SMILES	CYP2C9 act	CYP2C19 act	E-sel TNF inh	CYP2C9 inhib	cytoskel mod	CYP2C19 inhib
Cc1cc(C)nc(SCc2nnc(SCC(=O)Nc3cc(C(F)(F)F)ccc3Cl)o2)n1	2	.	/	.	.	80
CCOc1cc(S(=O)(=O)NC2CC2)c(OCC)cc1-n1cnnn1	.	.	.	95	/	80
O=C(CSCc1cccc(Br)c1)N1CCOCC1	.	.	/	.	.	71
COc1ccc(NC(=O)C2CCCN2C(=O)NC2CCCCC2)cc1OC (stereo not drawn)	.	.	.	.	.	.
CC(C)(C)NS(=O)(=O)c1ccc(NS(=O)(=O)Cc2ccccc2)cc1	.	.	.	81	.	72
Cc1c(C(=O)N2CCOCC2)[nH]c2c1C(=O)CC(c1ccc(Cl)cc1)C2 (stereo not drawn)	.	.	.	66	.	.
CCOc1ccc(S(=O)(=O)NCCCN2CCOCC2)c2ccccc12	.	.	.	.	.	60
O=[N+]([O-])c1ccc(N/N=C/c2cn(-c3ccccc3)nc2-c2ccccc2)cc1	.	.	.	.	.	.
Cc1ccc(S(=O)(=O)N2CCN(c3cnn(C)c(=O)c3Cl)CC2)cc1	/	/	.	/	/	/
COC(=O)C(Cc1ccc(OC(=O)c2ccccc2Cl)cc1)N1Cc2ccccc2C1=O (stereo not drawn)	.	.	.	.	.	.
CCn1cc(C(=O)N2CCN(c3cccc(Cl)c3)CC2)c2cc(OC)c(OC)cc2c1=O	.	.	.	80	.	76
COc1ccc(Cc2nn3c(-c4ccccc4Br)nnc3s2)cc1	.	.	.	.	.	90
O=C(CN1CCN(c2ccccn2)CC1)Nc1ccc(F)cc1	.	.	.	73	.	61
Cc1ccc(N=c2oc3cc(O)ccc3cc2C(N)=O)cc1	.	.	.	65.9	.	.
Cc1cccc(C(=O)NCCc2csc(C)n2)c1	.	.	/	.	.	.
O=C(CSc1n[nH]c(-c2ccncc2)n1)Nc1ccccn1	.	.	.	76.7	.	50.0
Cc1nnc(-n2ncc(C#N)c2N)c2nn(-c3ccccc3F)c(C)c12	/	/	.	/	.	/
COc1ccccc1N1CCN(C(=O)CSc2ncccc2-c2nc3ccccc3[nH]2)CC1	.	.	.	57.6	.	73.9
CCOC(=O)c1cnc(SCC(=O)Nc2nc(C)c(C)s2)nc1N	.	.	/	91.0	.	50.8
CC1=C(C(=O)Nc2cc(C)ccn2)C(c2ccc(C)cc2)C2=C(CCCC2=O)N1 (stereo not drawn)	.	.	.	.	.	.
O=C(NCc1cccc(C(F)(F)F)c1)C1CC(c2ccccc2[N+](=O)[O-])=NO1 (stereo not drawn)	.	.	.	.	.	.
C/C(=N/Oc1nc(C)cc(C)n1)c1ccc(Br)cc1	.	.	.	.	.	53
CCOc1cc(S(=O)(=O)Nc2ccc(Cl)cn2)ccc1Cl	/	/	.	/	.	/
COc1cc(NC(=O)Cn2nnc(-c3ccncc3)n2)cc(OC)c1	.	.	.	92	.	89
